Shiga inhibitor – blocks Shiga toxin action in Vero cells; Vero cells, Shiga toxin protein synthesis inhibition reporter; inhibition, % at 38.7 µM; 290,000 tested, 9.2% active; in the data active means inhibition mostly above about 28%, no sharp cut-off; inactive means mostly below about 43%; further: 0% is about no effect
SARS PLpro yeast – blocks SARS-CoV papain-like protease in a yeast assay. AID 485353. Potency, µM (highest dose often 32.9 µM), for inactives: top-dose activity, positive = growth rescue, most hits filed as activators. S. cerevisiae expressing SARS-CoV PLpro, growth rescue. 330,000 tested, 0.19% active; calls by dose curve; further: potency means the concentration at half of the fitted maximal effect; 0% is about no effect; nearly all actives have a fitted effect of over 55% in size
Pf growth 96h – P. falciparum growth inhibition at 96 hours; P. falciparum luciferase reporter growth, 96 h; Potency, µM (titrated, usually from 28.7 µM), inactives show at the highest dose activity change, negative = inhibition, usual class: inhibitors; 320,000 tested, 6.9% active; AID 504834; further: potency means the concentration at half of the fitted maximal effect; on the % scale 0 is the no-effect control and ±100 the full control effect
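Two-generation exposure (96 h) targets delayed-death phenotype. Reporter parasites carrying integrated firefly luciferase, in red cells at 2% hematocrit and 0.05% parasitemia final, kept at 37 C, 5% CO2; luminescence loss indicates inhibition.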
AMA1 RON2 block – inhibitors of Plasmodium falciparum AMA1-RON2 interaction | AlphaScreen AMA1-biotinylated RON2 peptide binding | Potency, µM (titrated, usually from 58.2 µM), for the others: at the highest dose activity change, negative = inhibition, hits mostly inhibitors | 360,000 tested, 0.2% active | AID 720542;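 further: potency means the concentration at half of the fitted maximal effect; 0% = vehicle wells and -100% = peptide control; nearly all actives have a fitted effect of over 45% in size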
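AMA1 (3D7) with his tag at 25 nM final met compounds first, then biotinylated RON2 peptide at 25 nM; detection used donor plus acceptor beads, 10 µg/mL apiece, read by AlphaScreen after 30 min at room temperature.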
Cycloheximide cs – counter-screen for Shiga toxin inhibitors: cycloheximide protein synthesis inhibition; 300,000 tested, 12% active; cell reporter, cycloheximide protein synthesis inhibition counterscreen; max response, %; AID 2314; in the data active means max response mostly above about 13%, no sharp cut-off; inactive means mostly below about 14%; further: read at 38.3 µM for the half of the compounds with a filed dose; 0% is about no effect
Pf growth 48h – inhibits P. falciparum growth in the first generation, 48 h; Potency, µM (series often up to 28.7 µM), for the others: at the top dose activity change, negative = inhibition, usual class: inhibitors; P. falciparum luciferase growth in erythrocytes, 48 h; 310,000 tested, 5.9% active; further: potency means the concentration at half of the fitted maximal effect; on the % scale 0 is the no-effect control and ±100 the full control effect
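Erythrocytes infected with P. falciparum carrying an integrated firefly luciferase reporter (2% hematocrit, 0.1% parasitemia final) were exposed to compounds in RPMI 1640 with 0.5% Albumax at 37 C, 5% CO2. Growth inhibition was scored as reduced luminescence.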
* marks the source's active call; other numbers are inactive results; i = inactive; u = inconclusive; x = no result given. Most compounds without a hit are left out; they make up all but 19% or so of the library. Unless noted, the call rests on the fitted dose curve; in most records, active means well fitted curve in the direction sought with a large enough effect; inconclusive means small, poorly fitted or top-dose-only effect, or another doubt; inactive means no such curve, though single readings can be large; an effect the other way counts as inactive or inconclusive.

SMILES | Shiga inhibitor | SARS PLpro yeast | Pf growth 96h | AMA1 RON2 block | Cycloheximide cs | Pf growth 48h
CCC1C(=O)NCCN1C(=O)c1cc(COc2cc(C)ccc2C)on1 (centres undefined) | -1 | -1% | u | -5% | 12 | u
COc1ccccc1C1=NC(c2ccc(C)cc2)N=C1C (centres undefined) | 131* | -14% | 238% | 0% | 39* | 118%
CSCCCc1cn([C@@H](CO)C(=O)NCCCCCCCCCCC(=O)N2CCNCC2)nn1 | x | 3% | -77% | -2% | x | 15µM*
CCOc1ccc(-c2noc(-c3cccnc3)n2)cc1OC | 27 | 1% | 9.3µM* | -4% | 15* | 141%
COc1cc(C2SCC(=O)N2CCN2CCCCC2)ccc1O (centres undefined) | -11 | 0% | 143% | -9% | -1 | 0%
COc1cccc(NC2SC(=O)N(c3ccccc3)C2=O)c1 (centres undefined) | 61* | -30% | -1% | 13% | 43* | 103%
CCN(c1cccc(C)c1)S(=O)(=O)c1ccc(-n2cccn2)cc1 | 7 | -3% | 0% | -7% | -3 | 0%
CCc1nc(C)cn1S(=O)(=O)c1cc(C)c(OC)c(C)c1C | -6 | 1% | 4% | -4% | -6 | x
CCC(=NCc1ccccc1)C1=C(O)C(C(=O)OC)C(C)(C)CC1=O (centres undefined) | -8 | 5% | 12µM* | -2% | 2 | 7%
C=CCN(CC=C)c1cnn(-c2nc3ccccc3[nH]2)c(=O)c1Cl | 89* | -7% | x | -8% | 27* | -22%
CCOC(=O)c1cnc2c(N=Nc3ccccc3)c(N)nn2c1N | 48 | 3% | i | 3% | 41* | 103%
O=C(c1cccs1)N(c1ccc(Br)cc1)C1C=CS(=O)(=O)C1 (centres undefined) | 4 | -1% | -7% | 0% | -2 | -14%
C/C(=N\NC(=O)c1cccc(N/N=C(\C)c2ccncc2)c1)c1ccncc1 | 5 | 1% | 8.3µM* | 56% | 15 | u
Cc1csc(CN(C)C(=O)CC2C(=O)NCCN2Cc2ccc(Cl)c(F)c2)n1 (centres undefined) | 33 | -3% | 9.3µM* | 15% | 5 | -10%
Cc1scc(C(=O)N/N=C/c2ccc(Cl)s2)c1C | 50* | -3% | 30% | -11% | 47* | 106%
CCn1cc(S(=O)(=O)Nc2ccc3c(c2)OCCO3)cn1 | 77* | -1% | 21% | 4% | 76* | 104%
CN(C(=O)c1cccc(NC(=O)Cc2ccc(NC(=O)C3CCN(C(=O)CCc4ccccc4)CC3)cc2)c1)C1CCC1 | x | x | x | -8% | x | x
Cn1c(-c2ccc3c(c2)OCO3)cnc1NCc1ccccc1 | 56 | -2% | 34% | u | 39* | 15%
Cc1ccc(NC(=O)c2ccncc2)cc1S(=O)(=O)N(C)C | 7 | 1% | 12% | -2% | 0 | 18%
Cc1nc2ccccc2c2c(N)c3ccccc3n12 | 7 | 0% | 8.3µM* | -8% | 11 | u
O=C(O)CN1C(=O)/C(=C\c2cccc(OCc3ccccc3)c2)SC1=S | x | 1% | 15µM* | -4% | 1 | 14%
CNC(C)C(=O)NC(C(=O)N1CCCC1C(=O)NNc1ccccc1)C(C)C (centres undefined) | x | -1% | 80% | 62% | x | u
CC1(C)Cc2nc3sc4c(=O)n(CC(N)=O)cnc4c3cc2CO1 | 24 | 2% | 74% | 0% | 11 | 49%
CN1C(=O)/C(=C\c2ccc(N3CCCCC3)o2)C(=O)NC1=S | 38* | 1% | 19% | 18% | 27* | 9%
Cc1cc(Nc2cccc(F)c2)n2nc(C)nc2n1 | -4 | 25% | 9.3µM* | 12% | 0 | u
SMILES | Shiga inhibitor | SARS PLpro yeast | Pf growth 96h | AMA1 RON2 block | Cycloheximide cs | Pf growth 48h
COc1ccc2nc(NS(=O)(=O)c3ccc(NC(C)=O)cc3)sc2c1 | -16 | -3% | 127% | 3% | -4 | 6%
COc1ccc(C2CC(O)(c3ccccc3)Oc3cc(OC)ccc32)cc1 (centres undefined) | 28 | -4% | u | -6% | 20 | 12µM*
CC(C)(C)c1ccc(OCCNC(=S)Nc2ccccc2)cc1 | 24 | 0% | 1% | 13% | 17 | u
Nc1c(-c2ccc(Cl)cc2)cnn1-c1cccc(C(F)(F)F)c1 | 41 | 2% | 136% | 2% | 19 | 94%
O=C(N/N=C/c1ccc2c(c1)OCO2)c1ccc(NC(=O)c2ccccc2Cl)cc1 | 25 | -1% | -13% | -3% | 12 | u
O=C(CSc1nnc(-c2ccc(F)cc2)c2ccccc12)Nc1cccc(Cl)c1 | 16 | -6% | -34% | -2% | 0 | u
O=C(NCC1CCCCC1)C1(CC2CC(c3cccc(Br)c3)=NO2)CCNCC1 (centres undefined) | 14 | 9% | u | 6% | -8 | -64%
CCNC(=O)/C(C#N)=C/c1c(N2CCN(c3ccc(OC)cc3)CC2)nc2c(C)cccn2c1=O | 2 | 5% | u | -22% | -1 | u
CC1(C)SC2C(C(=O)O)N=C(Cc3ccccc3)N2C1C(=O)O (centres undefined) | x | x | x | -92% | x | x
C=CCN1C(=O)S/C(=C/c2ccsc2)C1=O | 62* | -4% | 36% | 4% | 37* | 47%
Cc1ccccc1NS(=O)(=O)c1ccc2[nH]cc(C(=O)NCCCN3CCOCC3)c(=O)c2c1 | -12 | 3% | -9% | -13% | 1 | 4.1µM*
CC(=O)OCC1OC(n2c(-c3ccc(Cl)cc3)ccc(C#N)c2=S)C(OC(C)=O)C(OC(C)=O)C1OC(C)=O (centres undefined) | x | x | x | 12% | x | x
O=C(O)C1C2CCC(C2)C1C(=O)NCCc1ccccc1 (centres undefined) | -1 | 0% | 38% | -4% | -3 | 19%
O=C(COc1ccc(Br)cc1)N(Cc1ccco1)C1CCS(=O)(=O)C1 (centres undefined) | -5 | 4% | u | 0% | -2 | -6%
CCOc1ccc(C(=O)Nc2cccc(C(C)=O)c2)cc1[N+](=O)[O-] | -1 | 0% | 138% | 0% | -2 | -4%
O=C(Nc1ccc2c(c1)OCCO2)C1CCCN(S(=O)(=O)c2cccc3nsnc23)C1 (centres undefined) | 39 | 1% | -46% | -8% | 24* | x
CCN(Cc1ccncc1)C(=O)CCc1nnc(CCc2ccc(OC)cc2)o1 | 65 | -1% | u | 18% | 8 | 6%
CSc1cccc(NC(=O)CSc2ncccc2C(=O)Oc2cccc([N+](=O)[O-])c2)c1 | -1 | 0% | u | -6% | 17* | 27%
C[C@H]1CN([C@@H](C)CO)C(=O)c2cc(Br)cnc2O[C@@H]1CN(C)S(C)(=O)=O | x | x | x | 9% | x | x
O=C(CC(SCCO)c1ccc([N+](=O)[O-])cc1)c1ccco1 (centres undefined) | -2 | 11% | 30% | 12% | 13 | 0%
COCCN(C(=O)CSc1nnc(-c2ccc(C)c(C)c2)o1)c1c(N)n(CC(C)C)c(=O)[nH]c1=O | x | -1% | u | 1% | x | u
CC(C)c1cc(C(=O)NCCc2cccs2)c(N)s1 | x | x | x | 55% | x | x

Bioassay records (PubChem BioAssay)
